The results in this text go back to PubChem BioAssay (NCI).

This is part of a sample that, as a whole, favours compounds with a hit. Of some 79,000 tested, about 15% had one in any assay. A number with no mark means an inactive call. The source made the active and inactive calls. Rule as the data show it: active = growth inhibition above about 70%; inactive = the rest.

The nature of the test: NCI Yeast Anticancer Drug Screen. Data for the rad14 strain (AID 159).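 Also: 0% = growth of vehicle-treated control cultures.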 The settings on record: S. cerevisiae rad14 strain growth inhibition, hits give high values. As for the experimental part: Growth inhibition of yeast strains with defined genetic alterations is measured as a screen for potential anti-cancer activity. Selected strains with alterations in DNA damage repair or cell cycle control were exposed to compounds and growth inhibition was measured relative to vehicle treated controls. The strain used in this assay is rad14

With `CCn1c(O)c(C=Nc2ccccc2)s/c1=N/Nc1nc(-c2ccccc2)cs1`, the growth inhibition by setting is: (at 1.2 µM) 0%; (at 3.7 µM) 6%; (at 11.0 µM) 9%; (at 33.0 µM) 7%; (at 100.0 µM) 1%.

In the case of `COc1ccc(N=CN(C)C)c(C)c1`, the growth inhibition runs as follows: (at 1.2 µM) -63%; (at 3.7 µM) -54%; (at 11.0 µM) -43%; (at 33.0 µM) 92% (active); (at 100.0 µM) 95% (active).

On to `CC(C)(C)c1ccc(NS(=O)(=O)c2ccc(N)cc2)cc1`, for which the growth inhibition was 1% (at 1.2 µM); -1% (at 3.7 µM); 1% (at 11.0 µM); 2% (at 33.0 µM); 40% (at 100.0 µM).

Turning to `C#CCN(Cc1ccc2nc(N)[nH]c(=O)c2c1)c1ccc(C(=O)NC(CCC(=O)O)C(=O)O)cc1` (stereo not given), the growth inhibition runs as follows: (at 1.2 µM) -2%; (at 3.7 µM) 18%; (at 11.0 µM) 2%; (at 33.0 µM) 44%; (at 100.0 µM) 69%.

Take `c1ccc2cc(NCNc3ccc4ccccc4c3)ccc2c1`: the growth inhibition by setting is: (at 1.2 µM) 1%; (at 3.7 µM) 1%; (at 11.0 µM) 0%; (at 33.0 µM) -13%; (at 100.0 µM) 16%.

In the case of `CN(C)c1ccc2c(SCC(=O)OCC(=O)[C@@]3(O)CC[C@H]4[C@@H]5CCC6=CC(=O)C=C[C@]6(C)[C@H]5C(=O)C[C@@]43C)c3ccc(N(C)C)cc3nc2c1`, the growth inhibition was -12% (at 1.2 µM); -22% (at 3.7 µM); 66% (at 11.0 µM); 90% (active) (at 33.0 µM); 88% (active) (at 100.0 µM).

For the molecule `COc1ccc(/C=C/C(=O)c2ccccc2)cc1OC`, the growth inhibition is, setting by setting: (at 1.2 µM) 3%; (at 3.7 µM) 5%; (at 11.0 µM) 14%; (at 33.0 µM) 46%; (at 100.0 µM) 92% (active).

In the case of `CC(=O)SC(C[N+](=O)[O-])c1ccccc1` (stereo not given), the growth inhibition (at 1.2 µM) was 14%; the growth inhibition (at 3.7 µM) is 28%; the growth inhibition (at 11.0 µM) was 42%; the growth inhibition (at 33.0 µM) is 98% (active); the growth inhibition (at 100.0 µM) was 99% (active).
